# Hit rate of the full screen: of about 44,000 compounds, fewer than 10 were called active. These entries were drawn from the full list. A number with no mark means an inactive call. The call rests on the fitted dose curve; in most records, active means well fitted inhibition curve with a large enough effect; inconclusive means small, poorly fitted or top-dose-only effect; inactive means flat fitted curve, though single readings scatter.
# Biological target: Tumor susceptibility gene 101 protein (Homo sapiens) (UniProt Q99816)
# Sequence (Q99816 whole entry, looked up): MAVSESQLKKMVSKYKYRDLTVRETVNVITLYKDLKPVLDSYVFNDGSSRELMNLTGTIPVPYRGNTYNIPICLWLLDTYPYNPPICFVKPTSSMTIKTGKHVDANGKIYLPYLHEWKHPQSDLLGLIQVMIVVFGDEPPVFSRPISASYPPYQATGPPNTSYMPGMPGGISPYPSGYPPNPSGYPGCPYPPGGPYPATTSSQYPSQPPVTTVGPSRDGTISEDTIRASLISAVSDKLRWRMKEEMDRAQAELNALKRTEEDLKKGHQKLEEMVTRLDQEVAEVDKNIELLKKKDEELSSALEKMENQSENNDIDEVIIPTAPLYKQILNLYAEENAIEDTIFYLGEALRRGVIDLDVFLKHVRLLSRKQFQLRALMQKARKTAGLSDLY
# Assay: qHTS Validation Assay for Inhibitors of HIV-1 Budding by Blocking the Interaction of PTAP/TSG101: Sytravon Library Screen; further: 0% is about no effect
# Settings: Fluorescence polarization, FITC-PTAP peptide/Tsg101, 20 min; series mostly up to 115 µM; activity change, negative = inhibition: at the top concentration
# Text: Stages of the HIV-1 replication cycle, specifically virus assembly and release, provide underexploited targets for the development of novel antiviral inhibitors. The late stages of HIV-1 replication are mediated by the Gag precursor protein, Pr55Gag. Expression of Pr55Gag is both necessary and sufficient for the production of virus-like particles from Gag-expressing cells. The Gag protein hijacks key host proteins involved in endocytic machinery of the host cell to promote endosomal processing and viral budding. The budding process requires a direct interaction between a […] (PTAP) motif in the p6 domain of Gag and the cellular endosomal sorting protein known as Tsg101. In this way, the Gag PTAP motif promotes the host cells to recruit viral particles to the plasma membrane where the new viral particles are released, effectively turning the host cells into viral factories. A fluorescence polarization assay has been developed to quantitatively measure the PTAP-Tsg101 interaction which can be used to screen for inhibitors of this interaction. This assay was run against the NCGC Sytravon Library collection. NIH Molecular Libraries Probe Production Network [MLPCN] NIH Chemical Genomics Center [NCGC] Grant: R03 MH087464-01A1 PI Name: Dr. Eric Freed, NCI
# Two uL of the Tsg101 binding domain in buffer (10 mM HEPES pH 7.5; 0.15 M NaCl, 0.01% Tween 20; 3 mM EDTA;0.1 mM TCEP) was dispensed into Greiner black MB 1536-well plates (final concentration 10 uM). Then, 23 nL of compounds or DMSO were delivered to each well using a pin tool. Finally, 2 uL of a FITC-labeled peptide containing the PTAP motif (1) in the same buffer was dispensed (50 nM final concentration) and the binding was allowed to proceed for 20 min. at r.t. Fluorescent polarization was determined using FITC excitation and polarized emission filters on a Perkin Elmer Envision. Assay cut-off (positive/negative criteria): Actives defined by CRC class, <25 µM; Efficacy <60% inhibition. The total fluorescent intensity from S and P channels will be used to flag fluorescent compounds.
row,Compound,"activity change, negative = inhibition"
1,CCN1CCN(C(c2ccc(C)cc2)c2c(O)cc(C)n(Cc3ccco3)c2=O)CC1 (stereo unspecified),-3.55%
2,CCOc1ccccc1C(=O)Nc1ccc2c(c1)N(C)C(=O)c1ccccc1S2,-5.55%
3,O=C(CCS(=O)(=O)c1cc(Br)cc2c1N(C(=O)C1CC1)CC2)Nc1ccc(C(F)(F)F)cc1,0.0494%
4,CCOC(=O)c1[nH]c(C)c(CCC(=O)NCc2ccccc2C)c1C,1.29%
5,Cc1oc2ccc(O)c(CN3CCCCC3)c2c1C(=O)Nc1cccc(C(F)(F)F)c1,-2.89%
6,COc1ccc(NC(=O)Cn2cc(C(=O)c3ccncc3)c(=O)c3cc(C)ccc32)cc1Cl,-2.08%
7,COc1ccc(OC)c(NC(=O)CSC2=Nc3ccccc3C3=NC(CC(=O)NCc4ccc(F)cc4)C(=O)N23)c1 (stereo unspecified),1.59%
8,CCc1ccccc1N(C)C(=O)C1CCCN(c2ncnc3onc(-c4ccc(F)cc4)c23)C1 (stereo unspecified),-3.7%
9,O=C(Nc1ccc(Oc2ccccc2)cc1)C1CCN(S(=O)(=O)c2ccc(Cl)cc2)CC1,-2.62%
10,COc1ccc(NC(=O)c2sc3nc[nH]c(=O)c3c2C)cc1,2.47%
11,CCN1CCN(CCCNC(=O)c2ccc3c(c2)sc2nc(-c4ccc(OC)cc4)cn23)CC1,-0.122%
12,COc1ccccc1-c1ccnc2[nH]n(-c3ccccc3)c(=O)c12,-10.8%
13,CCc1ccc(S(=O)(=O)Nc2cc3c(C(=O)OCc4ccccc4)c(C)oc3c3ccccc23)cc1,8.08%
14,CC(C)(C)c1ccc(C(=O)Nc2ccc3c(c2)CCCN3C(=O)c2cccs2)cc1,-7.67%
15,COc1cccc(Cn2c(SCc3ccc(C(=O)N4CCC(C)CC4)cc3)nc3ccncc32)c1,-3.99%
16,COc1cc(C(=O)N2CCN(c3ccc(Nc4ccc(C)cc4)nn3)CC2)cc(OC)c1OC,-0.737%
17,COc1ccc(-c2nc3ccc(C(=O)NCc4ccc(C)cc4)cc3nc2-c2ccc(OC)cc2)cc1,-6.79%
18,CCCn1c(NCc2ccccc2F)nc2ccccc21,-0.519%
19,O=C(Nc1cc(Cl)cc(Cl)c1)c1ccc2c(c1)N(Cc1cccc(Cl)c1)C(=O)c1ccccc1S2=O (stereo unspecified),0.631%
20,COc1cccc(CNC(=O)c2ccc3c(Cl)c4c(nc3c2)CCCC4)c1,3.82%
21,Cc1ccc(C2c3[nH]c4ccccc4c3CCN2C(=O)c2cccc(C)c2)cc1 (stereo unspecified),0.206%
22,COc1ccccc1CNc1nccn(-c2ccc(F)cc2)c1=O,1.54%
23,O=C(CNS(=O)(=O)c1cccs1)N1CCN(c2ccccc2Cl)CC1,1.11%
24,O=C(c1ccc2c(c1)N(Cc1ccccc1)C(=O)c1ccccc1S2(=O)=O)N1CCC(Cc2ccccc2)CC1,-1.43%
25,Cc1ccc(CCNC(=O)c2ccc3c(c2)N(Cc2cc(C)ccc2C)C(=O)c2ccccc2S3=O)cc1 (stereo unspecified),1.61%
26,O=C(COc1ccc(Cl)cc1)N(Cc1ccco1)Cc1ccco1,1.1%

# From PubChem BioAssay AID1347069 (National Center for Advancing Translational Sciences (NCATS), 2019)
